Compound activity: PubChem, The Scripps Research Institute Molecular Screening Center
Compounds with a hit are over-represented: about 4.1% of the library has one in this group of screens.
DAX1 inh-1 – NR0B1 (DAX1) inhibition; P51843; HEK293 Gal4-DAX1 luciferase reporter, luminescence; inhibition, % at 6.75 µM; 340,000 tested, 0.99% active;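 active = inhibition above the mean over all tested compounds plus 3 SD, cut at about 4.2% in these data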;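 note: 0% = DAX1-transfected cells with DMSO and 100% = empty-vector control cells with DMSO; inhibition shows as a rise in luminescence from relieved DAX1 repression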
Target sequence (P51843 207-470 limits assumed): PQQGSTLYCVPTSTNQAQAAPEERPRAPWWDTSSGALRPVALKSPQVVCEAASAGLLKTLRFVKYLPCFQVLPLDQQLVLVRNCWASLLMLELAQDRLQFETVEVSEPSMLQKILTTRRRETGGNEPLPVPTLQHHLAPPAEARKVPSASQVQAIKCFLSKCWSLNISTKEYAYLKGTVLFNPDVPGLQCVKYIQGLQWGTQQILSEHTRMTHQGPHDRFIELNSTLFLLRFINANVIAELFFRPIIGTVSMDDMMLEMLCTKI
DAX1 inh-2 – inhibitors of DAX1 repression of SF-1 activated StAR promoter | AID 652010 | 370,000 tested, 1.1% active | HEK293T StAR-luciferase reporter, SF-1/DAX-1 repression relief | inhibition, % at 6.8 µM;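 active = inhibition above the mean over all tested compounds plus 3 SD, cut at about 3.6% in these data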;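 note: 0% = DAX-1 cells with DMSO and 100% = cells lacking DAX-1 with DMSO; higher inhibition means more luminescence from relief of DAX-1 repression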
ssDAF12 agonist – activates DAF-12 receptor from parasite S. stercoralis | HEK293 ssDAF-12/GRIP1 lit1-tk-luc reporter, luminescence; % of 3 µM dafachronic acid response | activation, % at 6.8 µM | 370,000 tested, 1% active | AID 652126;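 active = activation above the mean over all tested compounds plus 3 SD, cut at about 0.9% in these data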;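 note: 0% = DMSO-only wells and 100% = 3 µM delta7-dafachronic acid wells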
hgDAF-12 ag – hgDAF-12 agonism, primary luciferase screen. 370,000 tested, 1.8% active. AID 687014. activation, % at 6.8 µM. HEK293 GAL4-hgDAF12 UAS-luciferase reporter, agonist luminescence; normalized to butyrate control;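 active = activation above a cutoff set at the mean of all screened compounds plus 3 SD, cut at about 10% in these data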;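 note: 0% = DMSO wells and 100% = sodium butyrate wells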
hcDAF-12 act – activates DAF-12 receptor from parasite H. contortus | HEK293 hcDAF-12 lit1-tk-luc reporter, luminescence; 0% DMSO, 100% Δ7-dafachronic acid | activation, % at 6.8 µM | 370,000 tested, 1.4% active;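 active = activation above the mean of all tested compounds plus 3 SD, cut at about 5.5% in these data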;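 note: 100% = response to 3 µM Δ7-dafachronic acid high control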
The depositor's hits bear a star; / = not tested or not shown.

SMILES	DAX1 inh-1	DAX1 inh-2	ssDAF12 agonist	hgDAF-12 ag	hcDAF-12 act
Cc1ccccc1NC(=O)COC(=O)c1ccccc1SCC(=O)N1CCCC1	4.3*	0.1	-0.5	0.8	-1.3
O=C1C=C(N2CCOCC2)C2(CCCCC2)O1	5.2*	-0.6	-0.4	4.3	-0.5
CCOc1ccc(NS(=O)(=O)c2ccc(C(=O)NC3CCC(O)CC3)cc2)cc1 (stereo not drawn)	-0.2	-1.1	-1.1	0.0	-0.5
CC(C)n1nnnc1C1c2ccccc2C(=O)N1CCOc1ccccc1 (stereo not drawn)	/	1.8	0.7	12.5*	5.1
CCC1=NN=C(c2ccc(F)cc2)C(c2c[nH]c3ccccc23)N1O (stereo not drawn)	-0.1	-0.6	0.9*	5.4	4.5
COc1ccc2c(c1)C[C@@H]1CC(C)(C)CN1S2(=O)=O	/	/	-0.7	1.2	-0.8
CC(=O)NCCc1ccc(C(=O)CSc2nnc(C3CC3)n2C2CC2)cc1	0.7	4.5*	-0.8	1.8	3.2
O=S(=O)(Cc1noc(-c2ccccc2Cl)n1)c1ccccn1	4.9*	0.9	0.5	6.8	1.8
CCCCc1c(C)[nH]c2nc3ccccc3n2c1=O	-0.6	0.1	-0.9	2.8	0.8
CC1=C[C@]2(C[N+](Cc3ccccc3)=C(N)N2)n2c(=O)n(-c3ccccc3)c(=O)n2C1	/	0.4	-1.6	-2.0	-3.1
c1ccc(SCc2nc(-c3ccncc3)no2)cc1	1.6	0.5	-0.4	6.1	5.6*
CCOC(=O)c1cnc2c(N=Nc3ccccc3)c(N)nn2c1N	0.2	2.0	0.9*	7.2	1.3
CCOC(=O)C1CCN(c2ncnc3c2cnn3-c2ccccc2)CC1	-0.4	-0.2	-1.2	-4.1	-3.0
CC[C@H](C)C(=O)O[C@H]1CCC=C2C=C[C@H](C)[C@H](CC[C@@H]3C[C@@H](O)CC(=O)O3)[C@H]21	0.3	3.9*	-0.6	1.3	-2.1
CC(=O)C1=C(O)C(=O)N(CCc2c[nH]c3ccccc23)C1c1cccc(O)c1 (stereo not drawn)	-0.6	0.4	0.2	0.5	5.7*
CC(=O)Nc1ccc(S(=O)(=O)NCc2ccccn2)cc1	4.3*	-0.6	-1.0	-0.7	-0.9
O=C(CSc1nnc(NC(=O)C2CC2)s1)NCc1ccccc1Cl	-0.6	0.9	-1.0	0.7	-2.5
O=C(OCc1ccccc1)c1c(-c2ccccc2)oc2c1C(OCCO)CCC2 (stereo not drawn)	/	-1.1	1.5*	0.7	0.8
Cc1ccc(-c2[nH]ncc2/C=N/n2c(COc3ccccc3C)nc3ccccc3c2=O)cc1	-1.8	-0.6	-0.8	12.9*	-0.5
C=CCOC(=O)C1=C(C)OC(N)=C(C#N)C1c1ccco1 (stereo not drawn)	8.4*	-0.3	-1.1	-1.3	-0.6
COc1ccc2c(c1OC)C(=O)OC2Nc1nc(-c2ccc([N+](=O)[O-])cc2)cs1 (stereo not drawn)	1.5	-0.3	1.6*	4.7	3.4
O=C(NCc1ccccc1F)c1ccc2ccccc2n1	0.8	-0.2	-0.6	0.9	0.8
Cc1cnc(CN2CCc3c([nH]c4ccccc34)C2CC(C)C)[nH]1 (stereo not drawn)	0.2	-0.7	-0.1	-2.4	2.8
COc1cc(NC2c3ccccc3C(=O)N2c2cc(C)ccn2)cc(OC)c1OC (stereo not drawn)	1.4	-0.5	-1.4	-4.0	-1.7
NC(=O)CCN1CCCCC1	4.5*	0.4	-1.8	-0.1	0.9
SMILES	DAX1 inh-1	DAX1 inh-2	ssDAF12 agonist	hgDAF-12 ag	hcDAF-12 act
c1ccc(CCCN2CCN(c3ccccc3)CC2)cc1	-0.2	0.1	0.3	3.2	-0.5
COc1ccc(-c2ccc(SCC(=O)NC3CCCC3)nn2)cc1	4.4*	-0.1	-0.5	1.6	0.8
Cc1ccc(OCCn2nnc3ccccc32)cc1C	0.6	1.1	-0.8	12.6*	3.0
O=C(CCc1ccccc1)N[C@H]1[C@H](OC(=O)c2ccc3ccccc3n2)CCC[C@@]12C(=O)N(Cc1ccccc1)c1ccccc12	/	-0.2	-1.4	0.6	-1.2
CC(C)c1cc(CNC(=O)CCc2nnc(CCCc3ccccc3)o2)on1	1.3	0.5	-0.8	7.1	3.2
O=C(N/N=C/c1cccnc1)c1cccc(F)c1	4.9*	1.0	-1.2	2.0	1.7
